Holding throughout (assay): NCI-60 one-dose screen, 48 h (100 = growth as untreated, 0 = no growth, -100 = all killed)
For one experiment, the system named is HCT-15 colon. The note with it: 10 µM.
In the next experiment the test system is HT29 colon. The note with it: 10 µM.
Another experiment concerns SNB-75 CNS. The note with it: 10 µM.
Another experiment deals with SNB-19 CNS. As to conditions: 10 µM.
For the next experiment, the system named is PC-3 prostate. As to conditions: 10 µM.
The next experiment relates to SK-MEL-5 melanoma. As to conditions: 10 µM.
The next experiment deals with UACC-62 melanoma. As to conditions: 10 µM unless noted.
Another experiment deals with LOX IMVI melanoma. As to conditions: 10 µM.
The test system of the next experiment is U251 CNS. The note with it: 10 µM.
A further experiment deals with SK-MEL-28 melanoma. As to conditions: 10 µM.

The panel holds about 83,000 compounds, 20% with a hit somewhere; the sample as a whole holds those more often.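 Negative percent growth values reflect cell death: -40 means 40% of the cells present at the start died, and -100 means all died.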 Values without a mark were called inactive. The source made the active and inactive calls. Rule for the calls: active = growth percent below 10; inactive = the rest.

The source of these data is PubChem BioAssay (NCI).

As for `N#CC(=Nc1cccc(F)c1)C1=C(O)c2ccccc2C1=O`, the growth with HCT-15 colon is 76%; in the experiment on HT29 colon, 105%; with SNB-75 CNS, 54.3%; in the experiment on SNB-19 CNS it was 90.4%; in the experiment on PC-3 prostate, 83%; in the experiment with SK-MEL-5 melanoma, 90.7%. The results for the growth in the experiment with UACC-62 melanoma and with LOX IMVI melanoma were 82.8% and 91.1%, respectively.

`C/C(O)=C(\C=N\C(N)=S)C(=O)Nc1ccccc1`: the growth in the experiment on HCT-15 colon was 110%; in the experiment on HT29 colon, 101%; in the experiment on SNB-75 CNS, 88.1%; in the experiment with SNB-19 CNS, 100%; with U251 CNS, 97.4%; in the experiment on SK-MEL-5 melanoma, 97.6%. In addition, the results for the growth in the experiment on UACC-62 melanoma, in the experiment on LOX IMVI melanoma and in the experiment with SK-MEL-28 melanoma were 96.8%, 96.7% and 116%, respectively.

On to `Nc1nc(N)c(N=Nc2ccc(C(=O)O)cc2)c(N)n1`, for which the growth in the experiment on HCT-15 colon is 109%; with HT29 colon, 105%; in the experiment on SNB-75 CNS it was 103%; in the experiment on SNB-19 CNS, 95.1%; in the experiment on U251 CNS, 103%; in the experiment with SK-MEL-5 melanoma, 100%. In addition, the growth with UACC-62 melanoma was 94.4%; with LOX IMVI melanoma it was 101%; in the experiment on SK-MEL-28 melanoma it was 103%.

Regarding `CC(C)OC(=O)c1cc(NC(=S)OC(C)C)ccc1Cl`, the growth is 87.8% in the experiment with HCT-15 colon; 70.5% in the experiment with HT29 colon; 109% with SNB-75 CNS; 92.3% in the experiment with SNB-19 CNS; 96.6% with U251 CNS; 44% in the experiment on SK-MEL-5 melanoma. Also, the growth was 77.1% in the experiment on UACC-62 melanoma, 93.4% in the experiment with LOX IMVI melanoma and 101% with SK-MEL-28 melanoma.

For `CCC(C)(C)C1CCC(O)CC1` (stereo not given), the growth is 88.9% with HCT-15 colon; 97.5% with HT29 colon; 100% in the experiment on SNB-75 CNS; 100% in the experiment with SNB-19 CNS; 107% in the experiment on U251 CNS; 97.8% in the experiment with SK-MEL-5 melanoma. For the same compound, the growth in the experiment on UACC-62 melanoma was 98.2%; with LOX IMVI melanoma, 91.1%; in the experiment with SK-MEL-28 melanoma, 114%.

Regarding `NC(C(=O)O)c1ccc([N+](=O)[O-])cc1` (stereo not given), the growth was 95.7% with HCT-15 colon; 149% with HT29 colon; 78.9% with SNB-75 CNS; 99.6% in the experiment on SNB-19 CNS; 115% in the experiment on U251 CNS; 97.3% in the experiment with UACC-62 melanoma. The growth with LOX IMVI melanoma and with SK-MEL-28 melanoma was 101% throughout.

Regarding `CCCC1(c2ccccc2)NC(=O)NC1=O` (stereo not given), the growth in the experiment on HCT-15 colon was 108%; with HT29 colon, 111%; in the experiment with SNB-75 CNS, 86.5%; in the experiment with SNB-19 CNS, 105%; in the experiment on U251 CNS, 113%; in the experiment with SK-MEL-5 melanoma, 99.3%. Moreover, the results for the growth in the experiment on UACC-62 melanoma, in the experiment with LOX IMVI melanoma and in the experiment with SK-MEL-28 melanoma were 97.4%, 105% and 104%, respectively.

`Cc1cc2nc(CO)[nH]c2cc1C`: the growth was 107% in the experiment with HCT-15 colon; 102% in the experiment with HT29 colon; 90.9% with SNB-75 CNS; 98% in the experiment with SNB-19 CNS; 108% in the experiment on U251 CNS; 112% in the experiment on SK-MEL-5 melanoma. Also, the growth in the experiment with UACC-62 melanoma was 99.7%; in the experiment with LOX IMVI melanoma, 110%; with SK-MEL-28 melanoma, 108%.

For the compound `CCOC(=O)C1OC1c1ccccc1` (stereo not given), the growth was 103% in the experiment with HCT-15 colon; 112% with HT29 colon; 92% in the experiment on SNB-75 CNS; 103% in the experiment on SNB-19 CNS; 98.7% in the experiment on U251 CNS; 99.6% with SK-MEL-5 melanoma. The growth in the experiment with UACC-62 melanoma was 101%; with LOX IMVI melanoma, 101%; in the experiment with SK-MEL-28 melanoma it was 110%.

Consider `CC(=O)OCC1CCCO1` (stereo not given), for which the growth in the experiment with HCT-15 colon is 100%; in the experiment with HT29 colon, 101%; in the experiment with SNB-75 CNS, 96.1%; in the experiment with SNB-19 CNS it was 105%; in the experiment with U251 CNS it was 103%; in the experiment with PC-3 prostate, 108%. Besides, the growth was 99.8% with UACC-62 melanoma, 98% with LOX IMVI melanoma and 108% in the experiment on SK-MEL-28 melanoma.

On to `Cc1cc(=O)[nH]c(NN=C2CCCC2)n1`, for which the growth is 106% in the experiment on HCT-15 colon; 107% in the experiment with HT29 colon; 89.1% in the experiment on SNB-75 CNS; 108% in the experiment with SNB-19 CNS; 120% in the experiment with U251 CNS; 115% in the experiment on SK-MEL-5 melanoma. In addition, the growth in the experiment on UACC-62 melanoma was 100%; in the experiment with SK-MEL-28 melanoma, 113%.

Consider `OCc1cccc2ccccc12`, for which the growth with HCT-15 colon was 101%; with HT29 colon it was 114%; in the experiment on SNB-75 CNS, 86.3%; in the experiment on SNB-19 CNS, 113%; with U251 CNS, 108%; with SK-MEL-5 melanoma it was 118%. In addition, the growth was 112% with UACC-62 melanoma, 102% in the experiment with LOX IMVI melanoma and 111% in the experiment on SK-MEL-28 melanoma.

Consider `O=C(NN=C1CCCCC1)C(=O)NN=C1CCCCC1`, for which the growth was 108% with HCT-15 colon; 98.6% in the experiment with HT29 colon; 103% in the experiment with SNB-75 CNS; 110% in the experiment with SNB-19 CNS; 107% with U251 CNS; 99.9% in the experiment on SK-MEL-5 melanoma. For the same compound, the growth with UACC-62 melanoma is 109%; in the experiment with LOX IMVI melanoma, 113%; in the experiment on SK-MEL-28 melanoma it was 100%.

In the case of `C[C@@H](c1ccccc1)[C@@H](C(=O)O)c1ccccc1`, the growth with HCT-15 colon is 95.4%; with HT29 colon, 103%; with SNB-75 CNS, 88.4%; in the experiment with SNB-19 CNS, 92.4%; with U251 CNS, 93.1%; with SK-MEL-5 melanoma, 98.2%. In addition, in the experiment with LOX IMVI melanoma, the growth was 98.4%.

Consider `CC1OC(Oc2c(-c3ccc(O)c(O)c3)oc3cc(O)cc(O)c3c2=O)C(O)C(O)C1O` (stereo not given), for which the growth was 113% in the experiment on HCT-15 colon; 107% with HT29 colon; 96.5% with SNB-75 CNS; 105% with SNB-19 CNS; 104% in the experiment with U251 CNS; 95.5% in the experiment with PC-3 prostate. Besides, the growth with UACC-62 melanoma is 103%; in the experiment with LOX IMVI melanoma it was 97.1%; in the experiment with SK-MEL-28 melanoma it was 105%.

For `C#CC(C)(O)c1ccc(Cl)cc1` (stereo not given), the growth in the experiment with HCT-15 colon was 98.4%; in the experiment with HT29 colon it was 102%; in the experiment on SNB-75 CNS, 98.8%; in the experiment with SNB-19 CNS, 106%; with U251 CNS, 97.8%; in the experiment with SK-MEL-5 melanoma, 101%. The growth in the experiment with UACC-62 melanoma is -18.6% (active); in the experiment with LOX IMVI melanoma, 94.5%; with SK-MEL-28 melanoma, 110%.

For `c1cc2cccc3c4cccc5cccc(c(c1)c23)c54`, the growth was 99.9% in the experiment on HCT-15 colon; 110% with HT29 colon; 88.5% in the experiment with SNB-75 CNS; 99.5% in the experiment with SNB-19 CNS; 120% with U251 CNS; 102% with SK-MEL-5 melanoma. Further, the growth in the experiment with UACC-62 melanoma is 93.2%; in the experiment on LOX IMVI melanoma it was 97.7%; in the experiment with SK-MEL-28 melanoma, 107%.

In the case of `CC(=O)Nc1cccc(Cl)c1C`, the growth was 106% in the experiment on HCT-15 colon; 97.1% in the experiment on HT29 colon; 87.1% in the experiment with SNB-75 CNS; 107% in the experiment on SNB-19 CNS; 88.9% with U251 CNS; 102% with SK-MEL-5 melanoma. In addition, the growth with SK-MEL-28 melanoma was 107%.
